High-throughput results (PubChem BioAssay)
Rv3671c inh – inhibitors of M. tuberculosis serine protease Rv3671c. AID 2606. inhibition, % at 5.96 µM. P9WHR9. 320,000 tested, 0.048% active; in the data active = inhibition above about 38%;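 also: extracellular domain of Rv3671c used as enzyme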
Target sequence (P9WHR9 whole entry, looked up, the tested form may be a part): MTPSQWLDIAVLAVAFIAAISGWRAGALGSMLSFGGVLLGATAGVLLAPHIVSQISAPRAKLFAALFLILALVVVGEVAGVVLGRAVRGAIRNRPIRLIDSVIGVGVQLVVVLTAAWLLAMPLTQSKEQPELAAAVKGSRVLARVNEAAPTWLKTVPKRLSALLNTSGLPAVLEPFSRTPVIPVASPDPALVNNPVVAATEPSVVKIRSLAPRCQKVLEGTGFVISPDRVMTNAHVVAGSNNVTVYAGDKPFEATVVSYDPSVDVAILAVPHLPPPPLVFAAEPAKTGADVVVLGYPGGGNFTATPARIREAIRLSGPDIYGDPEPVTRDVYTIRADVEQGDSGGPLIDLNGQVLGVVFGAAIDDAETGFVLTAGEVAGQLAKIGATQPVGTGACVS
FadD28 FP inh – blocks FadD28 binding to the bisubstrate probe; fluorescence polarization; inhibition, % at 12.5 µM; 360,000 tested, 0.22% active; AID 588549; in the data active = inhibition above about 8.5%, passing the limit was not always enough; inconclusive = no clear call, values can overlap the other calls
SSB-PriA inh – inhibitors of Klebsiella pneumoniae PriA binding to SSB C-terminal tail; AlphaScreen SSBct-PriA binding, biotinylated peptide; inhibition, % at 33 µM; 430,000 tested, 0.6% active; in the data active = inhibition mostly above about 37%, no sharp cut-off; inactive = mostly below about 20%
PrPC TRFRET – reduces human prion protein on the cell surface | P04156 | cell surface PrPC, TR-FRET read-out | inhibition, % at 13.8 µM | 370,000 tested, 0.43% active | AID 720596; in the data active = inhibition above about 24%
PrP UTR inh – suppresses PrP 5' UTR mRNA reporter expression. cell-based PrP 5' UTR mRNA reporter, plate reader. inhibition, % (no concentration beside the values). 340,000 tested, 0.35% active. AID 488862; in the data active = inhibition above about 52%
UGM FP inh – inhibitors of M. tuberculosis UDP-galactopyranose mutase; 320,000 tested, 0.06% active; AID 504406; P9WIQ1; purified UGM, fluorescence polarization probe displacement; inhibition, % at 10 µM; in the data active = inhibition above about 10%, passing the limit was not always enough; inconclusive = no clear call, values can overlap the other calls
Of the large screens only hits and unclear results are named; the others gave an inactive call. Hits are enriched below; roughly 1.2% of the tested compounds scored in any of these assays.

COc1ccc(CNS(=O)(=O)c2ccc(OC)cc2)cc1	none
COc1ccc(-c2nnn(CC(=O)c3c[nH]c4ccccc34)n2)cc1OC	FadD28 FP inh 15
N#C/C(N=Nc1ccccc1O)=N\Nc1ccccc1O	FadD28 FP inh 9.4, SSB-PriA inh active
CCS(=O)(=O)NCc1ccc2c(c1)cc(C)n2C	none
Cc1ccccc1CSc1nccn1-c1ccccc1	SSB-PriA inh 49
Cc1cc(=O)[nH]c(NN=Cc2ccccn2)n1	SSB-PriA inh 83 (no result: Rv3671c inh, FadD28 FP inh, PrPC TRFRET, PrP UTR inh, UGM FP inh)
C=CCn1c(SCC(=O)Nc2cc(OC)ccc2OC)nc2c([nH]c3ccccc32)c1=O	none (no result: Rv3671c inh, FadD28 FP inh, PrPC TRFRET, PrP UTR inh, UGM FP inh)
O=C(CCc1ccc(-c2ccccc2)o1)Nc1ccccc1[N+](=O)[O-]	SSB-PriA inh 84 (no result: Rv3671c inh, FadD28 FP inh, PrPC TRFRET, PrP UTR inh, UGM FP inh)
CCc1cccc2c(C(=O)CSc3nncn3-c3ccc(OC)cc3)c[nH]c12	FadD28 FP inh 14
Oc1cccc2cc3cccc(O)c3c(O)c12	Rv3671c inh 38 (no result: PrPC TRFRET)
Cc1ccc(OCC(=O)Nc2nc(-c3ccccn3)cs2)c(C)c1	none
O=C(Nc1nnc(-c2ccco2)o1)C1CC(=O)N(c2ccccc2)C1 (centres undefined)	SSB-PriA inh 65 (no result: Rv3671c inh, FadD28 FP inh, PrPC TRFRET, PrP UTR inh, UGM FP inh)
COc1cccc(CNc2ccc3[nH]c(=O)[nH]c3c2)c1OCc1ccccc1	SSB-PriA inh 47 (no result: Rv3671c inh, PrPC TRFRET)
Cc1cccc(NS(=O)(=O)c2ccc(-c3cnc(C4CC4)o3)cc2)c1C	PrP UTR inh 79
CC(C)C(C(=O)NCc1ccccc1)N(CC1CCCO1)C(=O)CNS(=O)(=O)c1ccccc1 (centres undefined)	none
COCCNC(=O)Cn1cc(/C=C2\C(=O)NC(=O)N(c3ccccc3F)C2=O)c2ccccc21	UGM FP inh 15
COc1ccc(Br)cc1CNc1ccc2[nH]c(=O)[nH]c2c1	SSB-PriA inh 39
O=C(CSc1ncccn1)Nc1cc(Cl)ccc1[N+](=O)[O-]	none
COc1ccc(CN2CCN(C(C)C(=O)NC(C)c3ccc(F)cc3)CC2)cc1F (centres undefined)	none
Cc1ccc(C)n1CC(=O)Nc1nc(-c2ccccn2)cs1	SSB-PriA inh 100 (no result: Rv3671c inh, FadD28 FP inh, PrPC TRFRET, PrP UTR inh, UGM FP inh)
S=C1SCN(Cc2ccccn2)CN1Cc1ccco1	SSB-PriA inh 48
CCCNc1nc(SCC)nc2c1cnn2CCNC(=O)c1c(-c2ccccc2Cl)noc1C	SSB-PriA inh 88 (no result: Rv3671c inh, FadD28 FP inh, PrPC TRFRET, PrP UTR inh, UGM FP inh)
COc1ccccc1OCC(=O)Nc1cccc(C(=O)O)c1	none (no result: Rv3671c inh, FadD28 FP inh, PrPC TRFRET, PrP UTR inh, UGM FP inh)
O=C(CC(c1ccccc1)c1ccccc1O)NCc1ccccc1 (centres undefined)	none
COc1ccc(S(=O)(=O)N2CCOC2CNC(=O)C(=O)NCCCn2ccnc2)cc1 (centres undefined)	SSB-PriA inh 102 (no result: Rv3671c inh, FadD28 FP inh, PrPC TRFRET, PrP UTR inh, UGM FP inh)
CCOc1ccc(-n2c(CNC(=O)c3cc(OCC)c(OCC)c(OCC)c3)nnc2SCC(=O)Nc2nnc(SCC)s2)cc1	none (no result: Rv3671c inh, FadD28 FP inh, PrPC TRFRET, PrP UTR inh, UGM FP inh)
O=C(C=CNc1ccccc1C(=O)O)c1cccs1	none (no result: Rv3671c inh, FadD28 FP inh, PrPC TRFRET, PrP UTR inh, UGM FP inh)
Cc1cc(O)c2c(C)c(CC(=O)N3C[C@H]4C[C@H](C3)c3cccc(=O)n3C4)c(=O)oc2c1	none (no result: Rv3671c inh, FadD28 FP inh, PrPC TRFRET, PrP UTR inh, UGM FP inh)
CC1=CC(=O)CC(=O)N1CC(=O)Nc1nc(-c2ccccn2)cs1	SSB-PriA inh 84 (no result: Rv3671c inh, FadD28 FP inh, PrPC TRFRET, PrP UTR inh, UGM FP inh)
CCCSc1nc(N)c(C#N)c(-c2ccc(C)cc2)c1C#N	none
CC(=NNc1ccc2ccccc2n1)c1ccccn1	none (no result: Rv3671c inh, FadD28 FP inh, SSB-PriA inh, PrP UTR inh, UGM FP inh)
O=C(c1ccccc1)c1ccc(OCC(O)CNc2ccc(F)cc2)cc1 (centres undefined)	SSB-PriA inh 57 (no result: Rv3671c inh, FadD28 FP inh, PrPC TRFRET, PrP UTR inh, UGM FP inh)
Cc1ccc(C)c(Nc2c([N+](=O)[O-])ccc3nonc23)c1	SSB-PriA inh 50
CCn1cc(CN2CCC(C(=O)Nc3ccc(Oc4cccnc4)cc3)CC2)c(C)n1	FadD28 FP inh 13
N#Cc1nc(Cc2ccccc2)oc1N1CCN(c2ccccc2)CC1	SSB-PriA inh 45
CCC(=O)NCCn1c(C)cc2ccccc21	none (no result: PrPC TRFRET)
CC(=O)N1CCN(C(=O)c2cc(C)nc3ccccc23)CC1	none
O=C(NCCc1ccccc1)C(=O)NCC1OCCN1S(=O)(=O)c1ccc2c(c1)OCCO2 (centres undefined)	none
COc1cc(CNc2ccc3[nH]c(=O)[nH]c3c2)ccc1OCc1ccccc1	SSB-PriA inh 41
O=c1nc(NN=Cc2ccccn2)cn[nH]1	SSB-PriA inh 82 (no result: Rv3671c inh, FadD28 FP inh, PrPC TRFRET, PrP UTR inh, UGM FP inh)
Cc1onc(-c2ccccc2Cl)c1C(=O)NCCn1c(C)cc2ccccc21	SSB-PriA inh 87 (no result: PrPC TRFRET)
Cc1cc(C)c(S(=O)(=O)N2CCOC2CNC(=O)C(=O)NCCCn2ccnc2)c(C)c1 (centres undefined)	SSB-PriA inh 50
N#Cc1c(NC(=O)COc2ccc(Cl)cc2Cl)sc2c1CCCC2	none (no result: Rv3671c inh, FadD28 FP inh, PrPC TRFRET, PrP UTR inh, UGM FP inh)
O=C(NCC#CCN1CCCCCC1)c1ccc2c(c1)OCO2	none (no result: Rv3671c inh, FadD28 FP inh, PrPC TRFRET, PrP UTR inh, UGM FP inh)
CO[C@@]1(CNS(=O)(=O)c2cccs2)CCSC1	none (no result: Rv3671c inh, FadD28 FP inh, PrPC TRFRET, PrP UTR inh, UGM FP inh)
